# Test results published in the supplement of paper PMC10498489.
# The whole screen tested about 2,300 compounds, of which about 330 (14%) showed activity. Not all results are given here. Unmarked numbers belong to inactive results.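 The calls were made as follows: active = median modified Z-score above 1.96; inactive = 1.96 or below.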
# Test system: HepG2 Srxn1-GFP reporter cells (+30 nM CDDO-Me)
# Assay: Srxn1-GFP intensity median modified Z-score relative to plate median; higher = stronger NRF2 / oxidative stress reporter activation, active = hit call of the paper
# Settings: 10 µM; exposure time: 24h
# Summary of the method: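 Values give the median, over replicates, of the modified Z-score of GFP intensity on each plate. HepG2 Srxn1-GFP BAC reporter cells were co-treated for 24 h with an NRF2 activator at 30 nM and compound at 10 μM (≤0.1% DMSO) in three replicate plates, then analysed per cell for cytoplasmic GFP on confocal images with at least 100 cells. Scaling used 1.4826 × median absolute deviation.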
row,Compound,Srxn1-GFP intensity median modified Z-score
1,CC[C@]12CCCN3CCc4c(n(c5ccccc45)[C@](O)(C(=O)OC)C1)[C@@H]32 [euspeclibcmpd1043],1.43
2,CCN(CC)CCOC(=O)c1ccc(N)cc1 [euspeclibcmpd248],-0.882
3,COCCn1c(SCC(=O)N(C)Cc2ccc(Cl)s2)nc2cc(Cl)ccc21,0.575
4,O=C(O)c1cc(-c2ccccc2)nc2cc(Br)ccc12,1.37
5,CO[C@@H]1[C@@H](O[C@@H]2O[C@H](C)[C@@H](O[C@H]3C[C@@](C)(O)[C@H](O)[C@H](C)O3)[C@H](N(C)C)[C@H]2O)[C@@H](CC=O)C[C@@H](C)[C@@H](O[C@H]2CC[C@H](N(C)C)[C@@H](C)O2)/C=C/C=C/C[C@H](C)OC(=O)C[C@H]1O [euspeclibcmpd581],0.0936
6,CCOC(=O)CCC(=O)O[C@H]1[C@H](O[C@@H]2[C@@H](C)[C@H](O[C@H]3C[C@@](C)(OC)[C@@H](O)[C@H](C)O3)C(C)C(=O)O[C@H](CC)[C@@](C)(O)[C@H](O)C(C)C(=O)C(C)C[C@@]2(C)O)O[C@H](C)C[C@@H]1N(C)C (some centres undefined) [euspeclibcmpd114],0.427
7,CC1(C)CCC[C@]2(C)[C@H]3CC(=O)O[C@]3(C)CC[C@@H]12 [euspeclibcmpd1513],11.6 (active)
8,CN(C)CCCN1c2ccccc2Sc2ccccc21 [euspeclibcmpd252],0.744
9,CC(=O)NCCc1ccc(O)c(C2C(=O)C(=O)c3c(c(O)c4c(C(=O)O)c(C(=O)O)c(O)cc4c3O)C2=O)c1 (stereo not drawn) [euspeclibcmpd1580],-0.208
10,NCCCCS(=O)(=O)O,10.1 (active)
11,CN(C)N=Nc1[nH]cnc1C(N)=O [euspeclibcmpd80],60.7 (active)
12,O=C(O)c1ccc2c(c1)OCO2 [euspeclibcmpd1566],-0.239
13,COc1ccc2c(=O)c(OC)c(-c3ccccc3)oc2c1 [euspeclibcmpd1977],0.483
14,CC(C)=CC1C(C(=O)O)C1(C)C (centres undefined) [euspeclibcmpd2019],0.889
15,COC(=O)C[C@H]1C(C)(C)C(=O)C2CC3=C4CC(=O)O[C@@H](c5ccoc5)[C@]4(C)CCC3[C@@]1(C)C2=O (some centres undefined) [euspeclibcmpd2085],-0.00623
16,CC(=O)OCC(CCn1cnc2c[nH]c(=N)nc21)COC(C)=O [euspeclibcmpd712],0.533
17,CC(C)C=CC=CCC(=O)N[C@@H](CC(N)=O)C(=O)N[C@@H]1C(=O)N[C@H](c2ccc(O)cc2)C(=O)N[C@H](CCCN)C(=O)N[C@H]([C@H](C)O)C(=O)N[C@@H](c2ccc(O)cc2)C(=O)N[C@H](c2ccc(O)cc2)C(=O)N[C@@H]([C@H](C)O)C(=O)N[C@@H](Cc2ccccc2)C(=O)N[C@H](CCCN)C(=O)N[C@@H](c2ccc(O[C@@H]3O[C@H](CO)[C@H](O)[C@@H](O)[C@@H]3O[C@@H]3O[C@H](CO)[C@@H](O)[C@H](O)[C@H]3O)cc2)C(=O)NC(C(C)O)C(=O)N[C@@H](c2ccc(O)cc2)C(=O)NCC(=O)N[C@@H](CC(C)C)C(=O)N[C@H](C)C(=O)N[C@@H](c2ccc(O)c(Cl)c2)C(=O)O[C@@H]1C(N)=O (some centres undefined) [euspeclibcmpd1079],0.139
18,CC[C@H]1OC(=O)C[C@@H](O)[C@H](C)[C@@H](O[C@@H]2O[C@H](C)[C@@H](O[C@H]3C[C@@](C)(O)[C@@H](O)[C@H](C)O3)[C@H](N(C)C)[C@H]2O)[C@@H](CC=O)CC(C)C(=O)/C=C/C(C)=C/C1CO[C@@H]1O[C@H](C)[C@@H](O)[C@@H](OC)[C@H]1OC (some centres undefined) [euspeclibcmpd742],-0.617
19,COc1ccc(-c2coc3c4c(c(CC=C(C)C)c(O)c3c2=O)OC(C)(C)C=C4)cc1 [euspeclibcmpd2167],-0.398
20,CCOC(=O)C(CCc1ccccc1)NC(C)C(=O)N1CCCC1C(=O)O (centres undefined) [euspeclibcmpd421],0.166
21,COC(=O)/C(=C1\OC(=O)C(c2ccccc2)C1=O)c1ccccc1 (centres undefined) [euspeclibcmpd1487],1.05
22,CN[C@@H]1[C@H](O)[C@H](NC)[C@H]2O[C@@]3(O)C(=O)C[C@@H](C)O[C@H]3O[C@@H]2[C@H]1O [euspeclibcmpd268],-0.125

row,Compound,Srxn1-GFP intensity median modified Z-score
1,COc1ccc(CC(N)C(=O)N[C@@H]2[C@@H](CO)OC(n3cnc4c(N(C)C)ncnc43)[C@@H]2O)cc1 (some centres undefined) [euspeclibcmpd2118],2.51 (active)
2,COc1ccc(-c2cc(=O)c3c(O)c(OC)c(O[C@H]4O[C@H](CO[C@@H]5O[C@@H](C)[C@H](O)[C@@H](O)[C@H]5O)[C@@H](O)[C@H](O)[C@H]4O)cc3o2)cc1 [euspeclibcmpd1421],-0.512
3,O=c1cc(-c2ccc(O)cc2)oc2ccc(O)cc12 [euspeclibcmpd1816],1.7
4,CCC(=O)OCC(=O)C1(OC(=O)CC)C(C)CC2C3C(Cl)C=C4CC(=O)C=CC4(C)C3C(O)CC21C (stereo not drawn) [euspeclibcmpd1830],-0.727
5,O=c1c(O)c(-c2ccc(O)cc2O)oc2cc(O)cc(O)c12 [euspeclibcmpd1432],-0.493
6,CCOC(=O)NN=c1[nH]ncc2ccccc12 [euspeclibcmpd1066],0.23
7,OC[C@H]1O[C@H](O[C@H]2[C@H](O)[C@@H](O)[C@H](O)O[C@@H]2CO)[C@H](O)[C@@H](O)[C@@H]1O [euspeclibcmpd2088],-0.629
8,COc1ccc(C(=O)/C=C/c2ccccc2)cc1 [euspeclibcmpd1565],26.7 (active)
9,O=C(Nc1cc(Cl)cc(Cl)c1O)c1c(O)c(Cl)cc(Cl)c1Cl [euspeclibcmpd2236],4.91 (active)
10,O=C1CC(=O)c2ccccc2C1=O [euspeclibcmpd1562],9.54 (active)
11,COc1cc(C(=O)NCc2ccc(OCCN(C)C)cc2)cc(OC)c1OC [euspeclibcmpd309],0.482
12,CCS(=O)(=O)N1CCCC(C(=O)NCCCN(C)OC)C1 (centres undefined),0.974
13,COc1ccc(/C=C2/COc3ccc(Br)cc3C2=O)cc1O,1.17
14,Cn1c(=O)c2nc(Br)[nH]c2n(C)c1=O [euspeclibcmpd2124],-0.455
15,N=c1[nH]c(=NC2CC2)c2ncn(C3C=C[C@@H](CO)C3)c2[nH]1 (some centres undefined) [euspeclibcmpd479],-0.254
16,CC(COc1ccccc1)N(CCCl)Cc1ccccc1 (centres undefined) [euspeclibcmpd203],3.84 (active)
17,COc1cc(O)cc(OC)c1OC [euspeclibcmpd1601],-0.369
18,CC(=O)C1CCC2C3=CC=C4CC(=O)CC[C@@]4(C)C3CC[C@]12C (some centres undefined) [euspeclibcmpd815],1.45
19,O=C(c1ccc(OCCN2CCCCC2)cc1)c1c(-c2ccc(O)cc2)sc2cc(O)ccc12 [euspeclibcmpd831],-0.702
20,OC(COC(c1ccccc1)c1ccccc1)CN1CCN(/C=C/Cc2ccccc2)CC1 (centres undefined),0.401
21,N#CCSc1nnc(-c2ccc(Br)cc2)n1C1CCCCC1,1.88
22,CS(=O)(=O)OCCCCOS(C)(=O)=O [euspeclibcmpd40],1.41
